Experimental data from PubChem BioAssay AID1159580 (chemical genetic matrix, 2015).
Among all 5,500 compounds or so, about 2,000 (36%) were called active. Not shown: some 18% with an inconclusive outcome. Cut-off read from the data, not from the text of the source: active = normalized growth mostly below about 0.91 (no sharp cut-off); inconclusive = no clear call, values can overlap the other calls; inactive = mostly above about 0.92. This is one part of the list.

Assay: chemical genetic growth profiling, strain panel (AID 1159580);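 note: tested at 20 µM; growth read once vehicle control cultures reached saturation at 30 °C; 1 = growth at the plate median or of vehicle wells; lower values mean less growth of the strain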
Details: S. cerevisiae deletion strains, growth OD

Measured: normalized growth

O=c1c(O)c(-c2ccc(O)cc2)oc2ccccc12
active: locus YAL021C, strain ccr4, hits give low values 0.576 | locus YAL026C, strain drs2, hits give low values 0.707 | locus YAL030W, strain snc1, hits give low values 0.809 | locus YBL061C, strain skt5, hits give low values 0.714 | locus YBR009C, strain hhf1, hits give low values 0.7 | locus YBR023C, strain chs3, hits give low values 0.643 | locus YBR231C, strain swc5, hits give low values 0.794 | locus YBR279W, strain paf1, hits give low values 0.749 | locus YCL011C, strain gbp2, hits give low values 0.762 | locus YCL016C, strain dcc1, hits give low values 0.849 | locus YCL061C, strain MRC1, hits give low values 0.904 | locus YCL069W, strain vba3, hits give low values 0.816 | locus YDR069C, strain doa4, hits give low values 0.56 | locus YDR137W, strain rgp1, hits give low values 0.397 | locus YDR159W, strain sac3, hits give low values 0.792 | locus YDR195W, strain ref2 1.34 [resistant] | locus YDR297W, strain sur2, hits give low values 0.82 | locus YDR334W, strain swr1, hits give low values 0.831 | locus YDR335W, strain msn5, hits give low values 0.789 | locus YDR392W, strain spt3, hits give low values 0.284 | locus YEL003W, strain gim4, hits give low values 0.79 | locus YEL037C, strain rad23, hits give low values 0.853 | locus YEL061C, strain CIN8 (second series), hits give low values 0.885 | locus YER015W, strain faa2, hits give low values 0.615 | locus YER016W, strain bim1, hits give low values 0.863 | locus YER111C, strain swi4, hits give low values 0.745 | locus YER155C, strain BEM2 (second series), hits give low values 0.489 | locus YFR010W, strain ubp6, hits give low values 0.84 | locus YGL173C, strain kem1, hits give low values 0.499 | locus YGL240W, strain doc1, hits give low values 0.855 | locus YGL253W, strain hxk2, hits give low values 0.63 | locus YHR013C, strain ard1, hits give low values 0.506 | locus YHR027C, strain rpn1, hits give low values 0.546 | locus YHR030C, strain SLT2, hits give low values 0.847 | locus YHR142W, strain chs7, hits give low values 0.495 | locus YJL095W, strain BCK1 (second series), hits give low values 0.731 | locus YJL095W, strain BCK1, hits give low values 0.833 | locus YJL129C, strain trk1, hits give low values 0.717 | locus YJL164C, strain tpk1, hits give low values 0.564 | locus YJL166W, strain qcr8, hits give low values 0.538 | locus YJL187C, strain SWE1, hits give low values 0.725 | locus YKL160W, strain elf1, hits give low values 0.713 | locus YLL001W, strain dnm1, hits give low values 0.777 | locus YLL026W, hits give low values 0.809 | locus YLL041C, strain sdh2, hits give low values 0.91 | locus YLR027C, strain aat2, hits give low values 0.695 | locus YLR113W, strain HOG1, hits give low values 0.719 | locus YLR221C, strain rsa3, hits give low values 0.697 | locus YLR258W, strain gsy2, hits give low values 0.766 | locus YLR262C, strain YPT6 (second series), hits give low values 0.369 | locus YLR320W, strain mms22, hits give low values 0.426 | locus YLR342W, strain FKS1, hits give low values 0.757 | locus YLR370C, strain arc18, hits give low values 0.781 | locus YLR384C, strain iki3, hits give low values 0.905 | locus YML120C, strain ndi1, hits give low values 0.669 | locus YMR058W, strain fet3, hits give low values 0.179 | locus YMR205C, strain PFK2, hits give low values 0.56 | locus YMR231W, strain pep5, hits give low values 0.545 | locus YNL071W, strain lat1, hits give low values 0.471 | locus YNL209W, strain ssb2, hits give low values 0.458 | locus YNL248C, strain rpa49, hits give low values 0.837 | locus YOR001W, strain rrp6, hits give low values 0.695 | locus YOR070C, strain gyp1, hits give low values 0.666 | locus YOR080W, strain dia2, hits give low values 0.861 | locus YOR083W, strain WHI5, hits give low values 0.664 | locus YOR106W, strain vam3, hits give low values 0.319 | locus YOR231W, strain MKK1, hits give low values 0.847 | locus YOR265W, strain rbl2, hits give low values 0.816 | locus YOR270C, strain vph1, hits give low values 0.328 | locus YOR290C, strain snf2, hits give low values 0.641 | locus YPL051W, strain arl3, hits give low values 0.441 | locus YPL078C, strain atp4, hits give low values 0.651 | locus YPL106C, strain sse1, hits give low values 0.843 | locus YPL240C, strain hsp82, hits give low values 0.869 | locus YPL256C, strain CLN2, hits give low values 0.816
inactive: locus YBR171W, strain sec66, hits give low values 0.903 | locus YCR088W, strain abp1, hits give low values 0.962 | locus YDL005C, strain med2, hits give low values 0.965 | locus YDL040C, strain nat1, hits give low values 0.934 | locus YDR001C, strain nth1, hits give low values 0.936 | locus YGL167C, strain pmr1, hits give low values 0.921 | locus YGL227W, strain vid30, hits give low values 0.962 | locus YHR079C, strain IRE1, hits give low values 0.855 | locus YJL092W, strain hpr5, hits give low values 0.922 | locus YJL115W, strain asf1, hits give low values 0.971 | locus YJL154C, strain vps35, hits give low values 0.931 | locus YJR066W, strain TOR1, hits give low values 0.842 | locus YKR026C, strain gcn3, hits give low values 0.945 | locus YKR091W, strain srl3, hits give low values 0.937 | locus YLR357W, strain rsc2, hits give low values 0.9 | locus YMR125W, strain sto1, hits give low values 0.972 | locus YMR129W, hits give low values 0.932 | locus YNL183C, strain NPR1, hits give low values 0.838 | locus YNL322C, strain KRE1 (second series), hits give low values 0.909 | locus YNR049C, strain mso1, hits give low values 0.919
